Screens from PubChem.
Rows were chosen to be rich in hits. Some 1.7% of all compounds tested hit in one or more screens of this group.
PTHR1 ag – PTHR1 (human) receptor agonism | Q03431 | HEK293 GP2 PTHR1 cells, GloSensor cAMP luminescence, 1 h | Potency, µM (top dose mostly 115 µM), inactives show top-dose activation, actives largely listed as activators | 410,000 compounds, 0.075% hits | AID 743266; also: nearly all actives have a fitted effect of over 55% in size
Target sequence (Q03431 whole entry, looked up): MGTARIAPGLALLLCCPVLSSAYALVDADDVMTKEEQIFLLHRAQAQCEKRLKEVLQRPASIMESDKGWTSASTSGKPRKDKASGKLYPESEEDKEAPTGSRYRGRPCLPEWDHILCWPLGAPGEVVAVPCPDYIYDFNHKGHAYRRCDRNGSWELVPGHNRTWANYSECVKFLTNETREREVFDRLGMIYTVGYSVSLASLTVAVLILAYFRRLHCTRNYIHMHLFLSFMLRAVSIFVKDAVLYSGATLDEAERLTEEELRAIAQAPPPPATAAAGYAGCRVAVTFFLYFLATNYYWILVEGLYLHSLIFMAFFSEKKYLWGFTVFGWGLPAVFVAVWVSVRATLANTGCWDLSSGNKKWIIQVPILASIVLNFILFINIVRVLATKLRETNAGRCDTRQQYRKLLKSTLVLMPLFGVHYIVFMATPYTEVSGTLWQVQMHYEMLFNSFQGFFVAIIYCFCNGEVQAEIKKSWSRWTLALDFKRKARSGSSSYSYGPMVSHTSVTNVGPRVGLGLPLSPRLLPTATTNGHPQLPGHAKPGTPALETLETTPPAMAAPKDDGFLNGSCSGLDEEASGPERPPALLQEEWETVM
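HEK-293-derived GP2 cells expressing PTHR1 and a GloSensor cAMP reporter, 3,000/well, plated overnight, given luciferin plus IBMX (each 0.5 mM as added) for 1 h at 37 °C, then compound for 1 h at 37 °C. Luminescence was read after 15 min at room temperature.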
HEK293 tox – cytotoxicity in counter-screen for GLP-1R inverse agonists | HEK293 cAMP-luciferase reporter cells, luminescence, 24 h | Potency, µM (doses to about 38.3 µM), without a hit: at the highest dose activity change, negative = inhibition, hits mostly inhibitors | 410,000 compounds, 0.13% hits;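 also: loss of luciferase light is scored as toxicity; % is scaled to controls: 0 for no effect and ±100 for the full control effect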
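Quantitative HTS format, 1536 wells, 200 cells/uL seeded. Compounds: 23 nL, 24 h, 37 °C. Detection: luciferase reagent, luminescence at 12 min RT; decreased signal taken as cytotoxic.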
GLP-1R inv ag – inverse agonists of human GLP-1 receptor | Potency, µM (series often up to 38.3 µM), for inactives: at the top dose activity change, negative = inhibition, actives largely listed as inhibitors | 410,000 compounds, 1.6% hits | AID 624417 | HEK293 GLP-1R CRE-luciferase, luminescence, 24 h; GLP-1R form is constitutively active | P43220; also: % is scaled to controls: 0 for no effect and ±100 for the full control effect; nearly all actives have a fitted effect of over 55% in size
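HEK293 cells stably co-expressing a cAMP-responsive luciferase reporter and constitutively active GLP-1R were seeded, incubated 12 h, then exposed to compounds for 24 h at 37 C. Luminescence was read 12 min after detection reagent; inverse agonists lower signal.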
GLP-1R agonist – activates the human GLP-1 receptor; P43220; HEK293 GLP-1R CRE-luciferase, luminescence, 4-6 h; cells express a hypersensitive GLP-1R form; Potency, µM (titrated, usually from 45.6 µM), inactives show top-dose activation, most hits filed as activators; 380,000 compounds, 0.007% hits; also: % of control where 0% means no effect
* = called active by the depositor; i = inactive; ? = inconclusive; nt = no result shown; [ ] = another dose, or the depositor's remark. Calls follow the shape of the dose curve; as a rule, active = well fitted curve in the direction sought with a large enough effect; inconclusive = small, poorly fitted or top-dose-only effect, or another doubt; inactive = no such curve, though single readings can be large; an effect the other way counts as inactive or inconclusive. Potency is read from the fitted curve at half-maximal effect.

SMILES	PTHR1 ag	HEK293 tox	GLP-1R inv ag	GLP-1R agonist
Cc1nn(-c2ccccc2)c2nc(C3CC3)cc(C(=O)Nc3cccc(F)c3)c12	-14.7%	-22.0%	5.62µM*	nt
CC1CC(C)CN(C(=O)C(C)N2CCN(S(=O)(=O)c3ccc(C(F)(F)F)cc3)CC2)C1 (configuration not stated)	-29.7%	-5.0%	10µM*	3.6%
CCc1ncc(C(O)c2ccc(Cl)cc2)n1Cc1ccccc1 (configuration not stated)	-18.7%	-4.2%	8.91µM*	-8.0%
CC1CN(C(=O)c2ccccc2OCc2ccc(Cl)cc2Cl)CC(C)O1 (configuration not stated)	-16.1%	19.6%	10µM*	9.6%
O=C(CSc1nnc(COc2ccccc2)n1-c1ccccc1)c1cccs1	-17.0%[57.5 µM]	5.7%	8.91µM*	0.4%
Cc1ccc(S(=O)(=O)c2nc(S(C)(=O)=O)sc2N(C)Cc2ccccc2)cc1	i	-25.7%	-24.1%	nt
COC(=O)c1ccc(NC(=O)Nc2ccc(F)cc2)cc1	-16.4%[57.5 µM]	-27.5%	?	1.3%
C=CCNC(=O)c1c(CSc2ccccc2)noc1C(=O)NCc1ccccc1	i	3.9%	-5.2%	-1.1%
CN(C)CCCN1C(=O)c2cccc3cccc(c23)C1=O	i	?	-16.4%	-8.8%
COc1cc(Br)cc(/C=N/NC(=O)Cc2ccc(C(F)(F)F)cc2[N+](=O)[O-])c1O	-0.3%	0.501µM*	?	2.0%
COC(=O)c1cccc(NC(=O)c2onc3c2CCCC3)c1	-13.5%	0.1%[1.53 µM]	-19.1%	0.4%
COc1ccccc1-c1coc2c(CN3CCCC(C)C3)c(O)ccc2c1=O (configuration not stated)	17.1%	2.1%	15.7%	-5.1%
O=c1[nH]c(/C=C\c2cccc(O)c2)nc(O)c1[N+](=O)[O-]	i	-0.1%	4.4%	-1.0%
CCN1CCN(c2cc(C)c3cc(NC(=S)NCCN(C)C)ccc3n2)CC1	i	?	3.55µM*	-3.4%
COc1ccc(S(=O)(=O)Nc2cc3c4c(oc3c3ccccc23)CCCC4=O)cc1	-0.4%	?	5.01µM*	4.4%
Cc1c(C(=O)NCc2ccc(F)cc2)c(-c2ccccc2)nn1-c1ccccc1	-11.3%[57.5 µM]	1.7%	5.01µM*	4.9%
COc1ccc(/C=N/Nc2nc(Nc3ccccc3)nc(N3CCCC3)n2)cc1[N+](=O)[O-]	-20.2%	?	8.3%	13.9%
O=C(/C=C/c1ccc2c(c1)OCO2)NCCSCc1c(Cl)cccc1Cl	-4.2%	0.3%	10µM*	-0.5%
CCCNC(=O)c1onc(CSc2ccc(Cl)cc2)c1C(=O)NCCC(C)C	i	0.4%	10µM*	9.0%
O=C(Nc1ccccc1)Nc1ccc(-n2ccc(C(F)(F)F)n2)cc1	-1.6%	-22.1%	7.08µM*	10.1%
O=C(NCc1ccccc1F)C12CC3CC(CC(C3)C1)C2	i	7.4%	-16.0%	6.4%
CCOC(=O)N1CCC(NC(=S)Nc2ccc3nc(N4CCN(CC)CC4)cc(C)c3c2)CC1	i	?	8.91µM*	17.8%
Cc1cccc(C)c1OCCCCN1CCNCC1	-16.5%	-2.2%	?	6.4%
O=C(c1ccc2c(c1)N(Cc1ccc(Cl)cc1)C(=O)c1ccccc1S2=O)N1CCN(c2ccccc2F)CC1 (configuration not stated)	i	-0.6%	18.8%	1.2%
CC(=O)SC[C@@H](C)C(=O)N1CCC[C@H]1C(=O)N[C@@H](Cc1ccccc1)C(=O)O	nt	nt	nt	3.7%
SMILES	PTHR1 ag	HEK293 tox	GLP-1R inv ag	GLP-1R agonist
Cc1ccc(-c2ccc(CCC(=O)O)n2-c2cccc(C)c2C)cc1	i	1.4%	?	nt
Cc1ccc2c(CC(=O)Nc3ccc(S(=O)(=O)N4CCCCC4C)cc3)coc2c1 (configuration not stated)	i	-6.3%	11.2µM*	nt
CCc1ccc(Sc2cc(C(=O)NCc3cccc(OC)c3)c3ccccc3n2)cc1	-24.0%	-7.4%	10µM*	-7.3%
CCOc1ccccc1N1CCN(C(=O)c2ccccc2SCC(=O)N2CCCC2)CC1	-20.0%	4.3%	-17.0%	1.8%
COc1ccccc1NC(=O)c1cc2n(n1)C(C(F)(F)F)CC(c1ccc3c(c1)OCO3)N2 (configuration not stated)	-2.5%[57.5 µM]	-8.7%	2µM*	-21.4%
CCNC1CCC(Nc2ccnc3cc(Cl)ccc23)CC1 (configuration not stated)	-23.9%	?	?	-6.6%
Cc1ccc(NC(=O)NC(C)c2c(-n3cccc3)sc(C)c2C)cc1F (configuration not stated)	-39.5%	-27.8%	?	nt
CC(C)CCC1(CCNC(C)c2cccs2)CCOC(C)(C)C1 (configuration not stated)	i	-0.4%	7.08µM*	6.3%
COc1ccc([N+](=O)[O-])cc1NC(=O)C1C2C=CC(C2)C1C(=O)O (configuration not stated)	-4.5%	3.9%	6.7%	8.7%
Cc1c(C)n(Cc2ccc(F)cc2)c2ccc(C(=O)Nc3ccc(Cl)cc3)cc12	-12.0%	?	?	nt
CCN(CC)CCNC(=O)c1ccc(-c2nc(CN3CCc4ccccc43)c(C)o2)cc1	i	-9.4%	-23.8%	-5.9%
CC(C)(C)C(=O)CSc1nc2ccsc2c(=O)n1Cc1ccccc1F	i	-4.6%	12.6µM*	nt
CCCc1ccc(C(=O)NNc2cccc(C)c2)cc1	i	?	2.82µM*	11.5%
Cc1ccc(C)c2[nH]c(=O)c(C(c3nnnn3Cc3ccco3)N3CCc4ccccc4C3)cc12 (configuration not stated)	-9.7%[57.5 µM]	-13.7%	10µM*	-0.9%
COc1cc(/C=N/Nc2nc(Nc3ccccc3)nc(N3CCOCC3)n2)ccc1OC(=O)c1ccco1	-13.4%	-26.1%	4.47µM*	5.0%
Cc1ccc(Cl)cc1N1CCN(c2ncnc3onc(C)c23)CC1	-38.8%	1.3%	10.0%	-5.2%
Cc1cc(=O)n(CC(=O)N2CCCCC2)c2c1c(C)nn2C	i	1.5%	8.9%	nt
CCC(C(=O)Nc1cc(F)ccc1F)n1nc(C)c2c(C)n(-c3ccc(C)cc3)nc2c1=O (configuration not stated)	-43.0%	-8.2%	10µM*	4.1%
Cc1ccc(CNCc2c(C(=O)O)n(Cc3ccc(C)cc3)c3cc(C)ccc23)cc1	-25.8%	?	?	-6.3%
COc1cc(/C=C2/C(=O)NN(c3ccc(Cl)cc3)C2=O)cc(OC)c1O	i	?	3.98µM*	-5.7%
CCOC(=O)C(C)/C(C)=N/NC(N)=S (configuration not stated)	5.4%	0.562µM*	?	-1.0%
CN(C)C/C=C/C(O)(c1ccccc1)c1ccccc1	i	-12.0%	-25.3%	0.6%
CCc1nnc2c(N3CCN(c4cccc(C)c4)C(C)C3)nc3ccccc3n12 (configuration not stated)	-1.1%	3.6%	2.5%	nt
O=C1CC(=O)N(CCNc2ncc(C(F)(F)F)cc2Cl)C(=O)N1	i	16.7%	0.4%	-24.6%
